We go through three compounds from PubChem BioAssay (EPA / NIEHS).

Each structure is given as a SMILES string. Activity calls are given as the source filed them. Rule for the calls: active = hit-call score of the fitted dose curve at least 0.9, where 1 is the maximum; inactive = score below 0.9.

Holding throughout (conditions): mRNA level, 48 h; actives raise or lower the signal
Read-out in experiment [1]: Alkaline Phosphatase, Placental (ALPP) gene, ALPP (gene 250)
Briefly: LTEA_HepaRG_ALPP: Life Technologies and Expression Analysis (LTEA) Assay for Alkaline Phosphatase, Placental (ALPP) gene using HepaRG (AID 2283468).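 For AC50: differentiated human HepaRG liver cells in serum-free induction medium.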 In short, it runs like this: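 ALPP transcript level, measured by qRT-PCR and normalized to three housekeeping genes (ACTB, GAPDH, POLR2A), after 48 h dosing of differentiated HepaRG in serum-free induction medium. Top concentration 100 uM with half-log dilutions (8 points, 0.5% DMSO, duplicates); bidirectional fitting relative to DMSO.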

Read-out in experiment [2]: Bcl-2 (BAD) gene, BAD (gene 572)
The experiment in a line: LTEA_HepaRG_BAD: Life Technologies and Expression Analysis (LTEA) Assay for Bcl-2 (BAD) gene using HepaRG (AID 2283469). An outline of the steps:
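Read-out: qRT-PCR of BAD mRNA, normalized to three housekeeping genes. Human HepaRG cultures got 48 h chemical exposure in 0.5% DMSO, duplicate eight-point half-log series topping at 100 uM. Gain or loss of signal fitted versus DMSO vehicle.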

Read-out in experiment [3]: Bcl-2 (BAX) gene, BAX (gene 581)
The experiment in a line: LTEA_HepaRG_BAX: Life Technologies and Expression Analysis (LTEA) Assay for Bcl-2 (BAX) gene using HepaRG (AID 2283470). In short, it runs like this: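 Cells were thawed, plated for 48 h, moved to serum-free induction medium and dosed for 48 h (highest concentration 100 uM, half-log steps, 0.5% DMSO). Total RNA was then analysed for BAX expression by qRT-PCR.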

Read-out in experiment [4]: adenosine kinase (ADK) gene, ADK (gene 132)
The experiment in a line: LTEA_HepaRG_ADK: Life Technologies and Expression Analysis (LTEA) Assay for adenosine kinase (ADK) gene using HepaRG (AID 2283471). In short, it runs like this:
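ADK expression quantified by qRT-PCR, normalised to three housekeeping genes, after 48 h exposure of HepaRG cells to eight concentrations (top 100 uM, half-log steps, duplicate, 0.5% DMSO). Up- or down-regulation fitted relative to vehicle.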

Read-out in experiment [5]: Alpha-fetoprotein (AFP) gene, AFP (gene 174)
Briefly: LTEA_HepaRG_AFP: Life Technologies and Expression Analysis (LTEA) Assay for Alpha-fetoprotein (AFP) gene using HepaRG (AID 2283472). An outline of the steps: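 Chemicals were tested on differentiated HepaRG cells for 48 hours at eight concentrations up to 100 uM, with 0.5% DMSO as vehicle. AFP expression was then quantified by qRT-PCR and analyzed for gain or loss relative to DMSO.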

Read-out in a further experiment: BCL2L11 (gene 10018)
The experiment in a line: LTEA_HepaRG_BCL2L11: Life Technologies and Expression Analysis (LTEA) Assay for Bcl-2 (BCL2L11) gene using HepaRG (AID 2283473). An outline of the steps: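 BCL2L11 transcript levels are measured by Fluidigm qRT-PCR, normalized to three housekeeping genes. HepaRG cultures were plated 48 h, then treated 48 h with test chemical (top 100 uM, half-log, 0.5% DMSO vehicle); curves were fitted bidirectionally against DMSO.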

Read-out in experiment [6]: Apoptosis regulator Bcl-2 (Homo sapiens) (UniProt P10415)
Briefly: LTEA_HepaRG_BCL2: Life Technologies and Expression Analysis (LTEA) Assay for Bcl-2 gene using HepaRG (AID 2283475). In short, it runs like this:
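Plated human HepaRG cells are exposed to test chemicals for 48 h across eight concentrations from 100 uM downward in half-log steps (0.5% DMSO). BCL2 expression is then measured by qRT-PCR with housekeeping normalisation and fitted bidirectionally against vehicle.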

Read-out in experiment [7]: Bcl-2 (BID) gene, BID (gene 637)
The experiment in a line: LTEA_HepaRG_BID: Life Technologies and Expression Analysis (LTEA) Assay for Bcl-2 (BID) gene using HepaRG (AID 2283476). An outline of the steps:
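Cells are plated, cultured 48 h, switched to serum-free induction medium, then dosed 48 h (100 uM top, half-log steps, 0.5% DMSO). RNA is isolated and BID expression read by qRT-PCR.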

Read-out in a further experiment: Caspase-3 (Homo sapiens) (UniProt P42574)
Briefly: LTEA_HepaRG_CASP3: Life Technologies and Expression Analysis (LTEA) Assay for cysteine-aspartic acid protease (CASP3) using HepaRG (AID 2283477). In short, it runs like this:
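Expression of CASP3 was quantified by TaqMan qRT-PCR against three housekeeping genes (ACTB, GAPDH, POLR2A), bidirectionally versus 0.5% DMSO. HepaRG cultures received compounds in duplicate, top 100 uM with half-log steps, for 48 h in serum-free induction medium.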

Read-out in experiment [8]: Cytochrome P450 (CYP24A1), CYP24A1 (gene 1591)
The experiment in a line: LTEA_HepaRG_CYP24A1: Life Technologies and Expression Analysis (LTEA) Assay for Cytochrome P450 (CYP24A1) using HepaRG (AID 2283478). In short, it runs like this:
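mRNA of CYP24A1 quantified by TaqMan qRT-PCR (ACTB/GAPDH/POLR2A normalization) after 48 h chemical exposure of HepaRG cells, top concentration 100 uM, half-log steps, 0.5% DMSO vehicle, duplicates. Curves fitted bidirectionally against DMSO baseline.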

Read-out in experiment [9]: Cytochrome P450 (CYP1A2), CYP1A2 (gene 1544)
Briefly: LTEA_HepaRG_CYP1A2: Life Technologies and Expression Analysis (LTEA) Assay for Cytochrome P450 (CYP1A2) using HepaRG (AID 2283479). In short, it runs like this: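 CYP1A2 transcript measured by TaqMan qRT-PCR against three housekeeping genes after 48-hour chemical exposure of HepaRG cells. Eight-point half-log series topping at 100 uM in 0.5% DMSO, duplicates; gain or loss fitted relative to vehicle.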

Read-out in experiment [10]: cysteine-aspartic acid protease (CASP8), CASP8 (gene 841)
The experiment in a line: LTEA_HepaRG_CASP8: Life Technologies and Expression Analysis (LTEA) Assay for cysteine-aspartic acid protease (CASP8) using HepaRG (AID 2283480). In short, it runs like this:
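CASP8 transcript measured by TaqMan qRT-PCR with ACTB/GAPDH/POLR2A normalization, after 48 h chemical exposure of HepaRG cells in serum-free induction medium. Eight concentrations, top 100 uM, half-log steps, 0.5% DMSO vehicle; fits in both directions versus DMSO.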

Read-out in experiment [11]: Cytochrome P450 (CYP2B6), CYP2B6 (gene 1555)
Briefly: LTEA_HepaRG_CYP2B6: Life Technologies and Expression Analysis (LTEA) Assay for Cytochrome P450 (CYP2B6) using HepaRG (AID 2283481). An outline of the steps:
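CYP2B6 transcript level quantified by qRT-PCR against three housekeeping genes, fitted bidirectionally relative to DMSO. HepaRG cultures received chemicals for 48 h, 8-point half-log series from 100 uM in 0.5% DMSO, duplicate wells, serum-free induction medium.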

Read-out in experiment [12]: Cytochrome P450 2C19 (Homo sapiens) (UniProt P33261)
Briefly: LTEA_HepaRG_CYP2C19: Life Technologies and Expression Analysis (LTEA) Assay for CYP2C19 using HepaRG (AID 2283482). An outline of the steps: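 CYP2C19 transcript levels by qRT-PCR, normalized to three housekeeping genes, in HepaRG cells after 48 h chemical exposure. Eight-point half-log series topping at 100 uM, 0.5% DMSO vehicle. Increases and decreases both fitted against DMSO.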

Read-out in a further experiment: CYP2C8 (gene 1558)
The experiment in a line: LTEA_HepaRG_CYP2C8: Life Technologies and Expression Analysis (LTEA) Assay for CYP2C8 using HepaRG (AID 2283483). In short, it runs like this: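 CYP2C8 expression measured by TaqMan qRT-PCR and normalized to three housekeeping genes. HepaRG cultures were treated for 48 h with an eight-point half-log series topping at 100 uM, vehicle 0.5% DMSO, duplicates; fitted both directions against DMSO.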

Read-out in the next experiment: CYP2C9 (gene 1559)
Briefly: LTEA_HepaRG_CYP2C9: Life Technologies and Expression Analysis (LTEA) Assay for CYP2C9 using HepaRG (AID 2283484). An outline of the steps: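 CYP2C9 transcript level, quantified by TaqMan qRT-PCR against three housekeeping genes, was fitted bidirectionally relative to 0.5% DMSO. HepaRG cultures were treated 48 h, in duplicate, at eight half-log concentrations topping at 100 uM.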

Read-out in another experiment: CYP2E1 (gene 1571)
Briefly: LTEA_HepaRG_CYP2E1: Life Technologies and Expression Analysis (LTEA) Assay for CYP2E1 using HepaRG (AID 2283485). In short, it runs like this: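 Readout is qRT-PCR of CYP2E1 mRNA, normalized to three housekeeping genes and fitted bidirectionally against 0.5% DMSO. HepaRG cells were dosed 48 h at eight concentrations, highest 100 uM with half-log dilutions.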

Read-out in the next experiment: CYP4A11 (gene 1579)
The experiment in a line: LTEA_HepaRG_CYP4A11: Life Technologies and Expression Analysis (LTEA) Assay for CYP4A11 using HepaRG (AID 2283486). In short, it runs like this:
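Readout is CYP4A11 transcript level by qRT-PCR, normalized to three housekeeping genes and fitted bidirectionally against 0.5% DMSO. Human HepaRG cells were treated 48 h, in duplicate, with an 8-point half-log series topping at 100 uM.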

Read-out in experiment [13]: Cytochrome P450 3A4 (Homo sapiens) (UniProt P08684)
Briefly: LTEA_HepaRG_CYP3A4: Life Technologies and Expression Analysis (LTEA) Assay for CYP3A4 using HepaRG (AID 2283487). An outline of the steps: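 Differentiated HepaRG cells, plated 48 h, then dosed 48 h in serum-free induction medium with 0.5% DMSO, 8 half-log concentrations up to 100 uM, duplicate. CYP3A4 mRNA by qRT-PCR, normalized to ACTB/GAPDH/POLR2A; bidirectional fit versus DMSO.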

Cytochrome P450 2C19 (Homo sapiens), sequence (P33261 whole entry, looked up): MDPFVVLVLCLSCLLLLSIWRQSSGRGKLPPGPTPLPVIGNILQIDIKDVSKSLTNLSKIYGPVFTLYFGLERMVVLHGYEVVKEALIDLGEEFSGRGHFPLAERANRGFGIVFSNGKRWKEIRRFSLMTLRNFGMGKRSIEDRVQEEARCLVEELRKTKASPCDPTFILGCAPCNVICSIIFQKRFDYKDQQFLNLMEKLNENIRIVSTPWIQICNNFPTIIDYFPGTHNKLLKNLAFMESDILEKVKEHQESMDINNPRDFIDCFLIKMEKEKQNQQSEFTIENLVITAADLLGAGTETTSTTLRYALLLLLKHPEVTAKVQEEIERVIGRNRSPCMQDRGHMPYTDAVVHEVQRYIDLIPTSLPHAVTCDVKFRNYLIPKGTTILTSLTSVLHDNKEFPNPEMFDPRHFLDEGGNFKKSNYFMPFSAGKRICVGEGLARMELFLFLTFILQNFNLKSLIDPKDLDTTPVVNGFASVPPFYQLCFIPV
Caspase-3 (Homo sapiens), sequence (P42574 whole entry, looked up): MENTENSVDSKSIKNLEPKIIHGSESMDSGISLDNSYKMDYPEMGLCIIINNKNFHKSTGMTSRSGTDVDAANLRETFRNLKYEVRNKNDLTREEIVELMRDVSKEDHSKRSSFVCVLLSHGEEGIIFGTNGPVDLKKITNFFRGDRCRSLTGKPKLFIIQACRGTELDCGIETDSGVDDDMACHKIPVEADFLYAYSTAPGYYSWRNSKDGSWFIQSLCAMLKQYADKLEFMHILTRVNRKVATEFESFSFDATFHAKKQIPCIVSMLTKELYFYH
Cytochrome P450 3A4 (Homo sapiens), sequence (P08684 whole entry, looked up): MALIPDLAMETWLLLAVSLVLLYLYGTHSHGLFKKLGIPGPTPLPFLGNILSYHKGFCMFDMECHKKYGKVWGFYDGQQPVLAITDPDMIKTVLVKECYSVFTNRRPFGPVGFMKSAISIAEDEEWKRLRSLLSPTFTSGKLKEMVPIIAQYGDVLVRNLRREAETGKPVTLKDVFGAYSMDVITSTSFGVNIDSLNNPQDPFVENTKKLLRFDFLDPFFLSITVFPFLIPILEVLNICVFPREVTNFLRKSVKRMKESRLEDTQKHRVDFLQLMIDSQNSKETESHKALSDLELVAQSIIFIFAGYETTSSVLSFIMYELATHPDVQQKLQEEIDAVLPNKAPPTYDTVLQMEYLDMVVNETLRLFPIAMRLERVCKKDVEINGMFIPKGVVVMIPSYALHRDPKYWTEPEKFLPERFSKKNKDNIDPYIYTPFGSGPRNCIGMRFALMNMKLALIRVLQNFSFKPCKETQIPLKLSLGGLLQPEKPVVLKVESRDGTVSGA
Apoptosis regulator Bcl-2 (Homo sapiens), sequence (P10415 whole entry, looked up): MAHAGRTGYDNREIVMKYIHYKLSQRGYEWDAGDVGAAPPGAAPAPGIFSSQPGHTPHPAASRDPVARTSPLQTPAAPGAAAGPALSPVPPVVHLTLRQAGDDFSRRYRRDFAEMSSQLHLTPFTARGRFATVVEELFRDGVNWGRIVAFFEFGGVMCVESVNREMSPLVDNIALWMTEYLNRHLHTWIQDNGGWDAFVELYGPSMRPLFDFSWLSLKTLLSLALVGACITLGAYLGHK

As for `Cc1ccc(-c2c(Cl)nc(C#N)n2S(=O)(=O)N(C)C)cc1`, the AC50 was 50 µM (active) in [1]; 68.3 µM (active) in [2]; 50 µM (active) in [4]; 3.99 µM (active) in [5]; 87.4 µM (active) in experiment [6]; 0.01 µM (active) in [8]. For the same compound, the AC50 is 89.8 µM (active) in experiment [10]; 5 µM (active) in [11]; 5.98 µM (active) in experiment [12]; 9.33 µM (active) in the experiment with CYP2C8 (gene 1558); 7.78 µM (active) in the experiment with CYP2C9 (gene 1559); 5.17 µM (active) in the experiment with CYP2E1 (gene 1571). Also, the AC50 was 10.4 µM (active) in the experiment with CYP4A11 (gene 1579) and 24.8 µM (active) in experiment [13]. In addition, the outcome (in experiment [3]; with BCL2L11 (gene 10018); in experiment [7]; with Caspase-3 (Homo sapiens); in [9]) was inactive.
Turning to `CCOP(=S)(OCC)SCn1c(=O)oc2cc(Cl)ccc21`, the result (in [1]; in experiment [2]; in experiment [3]; in experiment [4]; in experiment [5]; with BCL2L11 (gene 10018)) was inactive. Further, the outcome (in [6]; in experiment [7]; with Caspase-3 (Homo sapiens); in experiment [8]; in experiment [10]; in experiment [12]) was inactive. Further, the compound was called inactive (with CYP2C8 (gene 1558); with CYP2C9 (gene 1559); in the experiment with CYP2E1 (gene 1571); with CYP4A11 (gene 1579); in [13]). Also, the AC50 in experiment [9] is 75.3 µM (active); in [11], 17.7 µM (active).
As to `CC(C)C1(C)N=C(c2nc3ccccc3cc2C(=O)O)NC1=O` (configuration not stated), the outcome (in experiment [1]; in [2]; in [3]; in experiment [4]; in experiment [5]; in the experiment with BCL2L11 (gene 10018)) was inactive. Further, the result (in experiment [6]; in experiment [7]; with Caspase-3 (Homo sapiens); in experiment [8]; in experiment [10]; in the experiment with CYP2C8 (gene 1558)) was inactive. The result with CYP2C9 (gene 1559), with CYP2E1 (gene 1571) and with CYP4A11 (gene 1579) was inactive. Also, the AC50 in experiment [9] was 28.7 µM (active); in experiment [11], 6.39 µM (active); in experiment [12] it was 14.1 µM (active); in [13], 18.8 µM (active).
